# Reference: PubChem BioAssay AID1220 (Sanford-Burnham Center for Chemical Genomics, 2008)
# Screen size: about 190,000 compounds; about 1,300 (0.68%) were called active. This is one part of a sample in which actives are shown more often than they occur. A number with no mark means an inactive call. No stated cut-off is given here; in the data, active means inhibition above about 50%; inactive means the rest.
# Biological target: Mannose-6-phosphate isomerase (Homo sapiens) (UniProt P34949)
# Assay: MPI inhibition at elevated mannose 6-phosphate – biochemical, fluorescence intensity, high mannose 6-phosphate, primary screen (AID 1220)
# Conditions: recombinant PMI enzyme, coupled fluorescence intensity; at 20 µM; hits give high values
# Sequence of Mannose-6-phosphate isomerase (Homo sapiens) (P34949 whole entry, looked up): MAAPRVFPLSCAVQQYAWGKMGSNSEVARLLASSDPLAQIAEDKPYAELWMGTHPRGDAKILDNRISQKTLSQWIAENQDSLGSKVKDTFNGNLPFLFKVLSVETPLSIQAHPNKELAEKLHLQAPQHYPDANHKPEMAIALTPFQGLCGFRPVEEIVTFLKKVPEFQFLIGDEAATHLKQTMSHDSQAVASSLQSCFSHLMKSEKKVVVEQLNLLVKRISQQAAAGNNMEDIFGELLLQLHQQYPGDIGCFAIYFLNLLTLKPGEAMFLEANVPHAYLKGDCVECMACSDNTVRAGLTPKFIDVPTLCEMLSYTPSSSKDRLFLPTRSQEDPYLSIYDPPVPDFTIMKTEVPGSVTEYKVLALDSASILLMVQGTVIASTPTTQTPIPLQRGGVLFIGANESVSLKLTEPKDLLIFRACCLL
row,SMILES,inhibition
1,CC(C)C(=O)Nc1ncc2c(n1)CC(c1cccs1)CC2=O (stereo not given),4%
2,Cc1cc(C)n(-c2nc(NCc3cccnc3)c3c4c(sc3n2)COC(C)(C)C4)n1,6.9%
3,Cc1cc(=O)n2ccsc2n1,-2.4%
4,COc1ccc(C2CC(=O)N3CN(c4ccc(C)c(Cl)c4)CSC3=C2C#N)cc1 (stereo not given),19.1%
5,CCn1c2ccccc2c2nc3ccccc3nc21,8.1%
6,Cc1ccc(NS(=O)(=O)c2ccc(Br)s2)nc1,66.2% (active)
7,Cc1sc(NC(=O)CCCC(=O)O)c(C(N)=O)c1-c1ccccc1,-5.5%
8,O=C(O)c1ccccc1OC(=O)C12CC3CC(CC(C3)C1)C2,2.3%
9,COc1ccc(C2SCC(=O)N2c2c(C)n(C)n(-c3ccccc3)c2=O)cc1OC (stereo not given),-1.7%
10,CCC(=O)N(C1=C(NC)C(=O)c2ccccc2C1=O)C(C)C,62.3% (active)
11,COc1ccc(/C=C/C(=O)NC(=S)N2CCN(C)CC2)cc1,-10.4%
12,O=C(CSc1nnc(-c2ccco2)o1)NC1CCCCCC1,-4.7%
13,CN(CC(=O)N1CCCc2c1c(=O)oc1ccc(O)cc21)Cc1ccccc1,3.3%
14,CC1=CC(C)(C)Nc2ccc(OC(=O)CN3C(=O)CCC3=O)cc21,12.7%
15,CC(=O)c1cc2c(C)c(C(=O)c3ccccc3)oc2cc1O,8.2%
16,COc1ccc(C(=O)/C=C/Nc2ccc([N+](=O)[O-])cc2)cc1,-10.3%
17,CNC[C@H](O)c1ccc(O)c(O)c1,59% (active)
18,Cc1ccn2cc(C(=O)Nc3nnc(C)s3)nc2c1,51.4% (active)
19,COc1ccc(-c2cnc(N)nc2-c2ccc(OC)cc2O)cc1,11.9%
20,CSc1nc(-c2ccccc2)c(-c2ccccc2)[nH]1,-9.1%
21,Cc1nc2ccc(NC(=S)N3CCC(C)CC3)cc2nc1C,55.4% (active)
22,CC(C)(C)CNc1cc(N2CCOCC2)ccc1[N+](=O)[O-],16.1%

row,SMILES,inhibition
1,COCCN(CCOC)c1nc(N)c2c(N)nc3c(c2c1C#N)CC(=O)N3Cc1ccc(Cl)cc1,25.1%
2,COc1cccc(NC2=NC3(CCCCC3)N=C(N)N2)c1,-6.8%
3,C=CCn1c(SCC(N)=O)nnc1-c1cccc(Br)c1,1%
4,COc1ccc(N2CCN(CCC3Oc4cc([N+](=O)[O-])ccc4NC3=O)CC2)cc1 (stereo not given),38.8%
5,O=C(Nc1ccc(S(=O)(=O)Nc2ccc(F)cc2)cc1)c1ccc(CN2CCOCC2)cc1,17%
6,CCOc1ccc(NC(c2ccccn2)c2oc(CO)cc(=O)c2O)cc1 (stereo not given),51.1% (active)
7,Cc1cc(N)ccc1N1CCCC1,25.9%
8,COc1ccc(C(=O)N/N=C(\C)CC(=O)N2CCN(C=O)CC2)cc1,-9.2%
9,Cc1noc(C)c1C(=O)N1CCN(Cc2ccc3c(c2)OCO3)CC1,6.8%
10,Cc1cc([N+](=O)[O-])ccc1NC(=O)C[n+]1ccc(N(C)C)cc1,-1.5%
11,Clc1ccc(OCCSc2ncccn2)cc1,11.9%
12,CC(=O)NC(=S)Nc1ccc([N+](=O)[O-])cc1C,-6%
13,Cc1ccc2nc(N3CCOCC3)c(C=O)c(=O)n2c1,2.9%
14,COc1ccc(NC(=S)Nc2cccc(Cl)c2)cc1OC,61.4% (active)
15,O=C(CNc1cccc2ccccc12)N/N=C/c1ccc([N+](=O)[O-])cc1,18.1%
16,O=C(N/N=C/c1ccco1)C1CC1c1ccccc1 (stereo not given),0.2%
17,CN1CCN(C(=O)C2=C[C@H](C(C)(C)C)C[C@H](OCCCCO)O2)CC1,0.2%
18,COc1ccc2[nH]c(=O)c(CNc3cccc(C)c3)cc2c1,55.1% (active)
19,COc1ccc(CN2CCCC(CNC(=O)c3ccc(F)cc3)C2)c(F)c1 (stereo not given),-6%
20,O=[N+]([O-])c1cc(-c2n[nH]c(-c3ccccc3)n2)cc([N+](=O)[O-])c1,-4.6%
21,O=[N+]([O-])c1ccc(N=Cc2ccc(Br)c([N+](=O)[O-])c2)cc1,7.8%
22,Cc1ccc(NC(=S)Nc2cccc3cnccc23)cc1C,-34.8%

row,SMILES,inhibition
1,COc1cc(C(=O)NCCC(=O)N2CCN(C)CC2)cc(OC)c1OC,-1%
2,COc1ccc(O)c(C=NCC(C)N=Cc2cc(OC)ccc2O)c1 (stereo not given),51.9% (active)
3,Clc1cccc(Cl)c1CNc1ccc(N2CCCC2)cc1,84.4% (active)
4,Oc1ccc(CN2CCC(Cc3ccccc3)CC2)c2cccnc12,46.2%
5,O=C(Nc1c(F)cc(F)cc1Br)c1cc2nc(C(F)F)cc(C(F)F)n2n1,18.1%
6,Nc1c(N2CCCC2)cc(Cl)c2nonc12,55.1% (active)
7,O=C(O)c1ccc(COc2ccccc2/C=C2\NC(=O)N(Cc3ccc(F)cc3)C2=O)cc1,-7.9%
8,NC1=NC(=O)C(CC(=O)NCc2ccccc2)S1 (stereo not given),-10.3%
9,Cc1nnc(NC(=O)C(C)Oc2ccc3c(C)cc(=O)oc3c2)s1 (stereo not given),-8.9%
10,O=C(NC1=C(Nc2ccc(Cl)cc2)C(=O)c2ccccc2C1=O)c1ccccc1,58% (active)
11,O=C1S/C(=C/c2ccc(N3CCOCC3)o2)C(=O)N1Cc1c(F)cccc1Cl,5.6%
12,CCCCn1c(NC(=O)CC)c(C#N)c2nc3ccccc3nc21,13%
13,O=C(Cc1ccccc1)N/N=C/c1ccc(-c2ccc([N+](=O)[O-])cc2)o1,14.3%
14,Cc1cc(F)ccc1N1CCC(N2CCN(CCC(C)C)C(CCO)C2)CC1 (stereo not given),4.2%
15,CCN1C(=O)C(F)(CC)C(=O)c2ccccc21 (stereo not given),4.2%
16,CCN(CC)c1ccc(/C=N/N2CCN(Cc3ccc(C)cc3)CC2)c(O)c1,30.3%
17,Cc1cc(=O)c2ccccc2s1,0.5%
18,CCN1CCN(C2=CC3=CC(=C(C#N)C#N)CCC3CC2)CC1 (stereo not given),59.6% (active)
19,Fc1ccc(NC(=S)Nc2cccc3cnccc23)cc1,-10.5%
20,Cc1ccccc1NC(=S)N1CCCC1,52.6% (active)
21,CN=c1scc(-c2ccccc2F)n1/N=C/c1ccc[nH]1,-2.3%
